This note sets out measurements from ChEMBL document CHEMBL1961873, “Compounds: GSK PKIS; Assays: Nanosyn kinase panel” (2012).

The inhibition is the drop in the measured response relative to a control, in per cent.

Structures are written as SMILES.

One assay addresses T1, Testis-specific serine/threonine-protein kinase 1 (Homo sapiens) (UniProt Q9BXA7).
T1 sequence (whole entry): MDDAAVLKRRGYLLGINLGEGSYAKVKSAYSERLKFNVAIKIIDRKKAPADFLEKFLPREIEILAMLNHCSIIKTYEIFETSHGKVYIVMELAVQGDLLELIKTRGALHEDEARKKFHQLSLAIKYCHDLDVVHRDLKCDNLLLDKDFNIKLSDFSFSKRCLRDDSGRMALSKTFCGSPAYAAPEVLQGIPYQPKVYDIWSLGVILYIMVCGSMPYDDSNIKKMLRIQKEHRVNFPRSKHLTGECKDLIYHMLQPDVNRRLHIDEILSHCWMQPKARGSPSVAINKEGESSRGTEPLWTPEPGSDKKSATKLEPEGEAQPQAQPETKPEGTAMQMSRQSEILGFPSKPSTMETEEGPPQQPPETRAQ
Particulars: at 1 µM.
With `CS(=O)(=O)CCNCc1cc(-c2cc3c(Nc4ccc(OCc5cccc(F)c5)c(Cl)c4)ncnc3s2)cs1`, the inhibition turned out to be 4.37%.
The same measure, in the same setting: then `Fc1ccc(-c2c(-c3ccncc3)nc3n2CCS3)cc1`, with 2.91%.
On the same count and under the same terms, the same measure for `Cc1ccc(NC(=O)c2ccoc2)cc1-c1ccc(C(=O)NCC2CC2)cc1`: 3.27%.
Still for that read-out and setting: then `NS(=O)(=O)c1ccc(N/N=C2\C(=O)Nc3ccc(-c4cnco4)cc32)cc1`, with 12.4%; and `O=C(Nc1n[nH]c2cc(-c3cc(F)ccc3F)ccc12)C1CC1`, with 2.04%.
As to `Nc1nccc(-c2c(-c3ccc(F)cc3)ncn2C2CCC(O)CC2)n1` (configuration not stated), the inhibition was -1.96%.
Same read-out and setting: then `C[C@@H](Oc1cc(-n2cnc3ccc(OC4CCN(C)CC4)cc32)sc1C(N)=O)c1ccccc1Cl`, with 10.3%; and `CCS(=O)(=O)c1ccc(OC)c(Nc2ncc(-c3cccc(-c4ccccc4F)c3)o2)c1`, with -0.72%.
The same measure, in the same setting: then `O=C1Nc2ccc(I)cc2C1=Cc1cc(Br)c(O)c(Br)c1`, with 5.45%; and `COc1cccc(/C=N/Nc2ncnc3c2cnn3-c2cccc(OC)c2)c1`, with 3.86%.
Consider `COc1cc2ncn(-c3cc(OCc4cccs4)c(C(N)=O)s3)c2cc1OC`, for which the inhibition worked out at 8.81%.
On the same count and under the same terms, the same measure for `NC(=O)c1ccc(Oc2nccc(-c3c(-c4ccc(F)cc4)ncn3C3CCNCC3)n2)cc1`: 5.29%.
In the case of `CN(C)CCCNc1nccc(-c2c(-c3ccc(F)cc3)nn3cc(C(F)(F)F)ccc23)n1`, the inhibition is -1.19%.
On the same count and under the same terms, then `O=C1NC(=O)C(c2cccc(Cl)c2)=C1Nc1ccc(Cl)c(C(=O)O)c1`, with 4.16%; and `NC(=O)Cc1ccccc1Oc1nccc(-c2c(-c3ccc(F)cc3)ncn2C2CCNCC2)n1`, with 1.8%.
On the same count and under the same terms, then `Fc1ccc(-c2ncn(C3CCNCC3)c2-c2ccnc(Oc3ccc(F)c(F)c3)n2)cc1`, with 3.01%; and `O=C(Nc1n[nH]c2cc(-c3ccccc3)ccc12)C1CC1`, with 2.02%.
On the same count and under the same terms, the same measure for `Cc1nnc(-c2ccc(C)c(-c3ccc(C(=O)NCc4ccc(Cl)cc4)cc3)c2)o1`: 4.33%.

The target of another assay is T2, Testis-specific serine/threonine-protein kinase 2 (Homo sapiens) (UniProt Q96PF2).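 Note: values are mean inhibition of TSSK2 activity from the GSK PKIS profiling panel.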
T2 sequence (whole entry): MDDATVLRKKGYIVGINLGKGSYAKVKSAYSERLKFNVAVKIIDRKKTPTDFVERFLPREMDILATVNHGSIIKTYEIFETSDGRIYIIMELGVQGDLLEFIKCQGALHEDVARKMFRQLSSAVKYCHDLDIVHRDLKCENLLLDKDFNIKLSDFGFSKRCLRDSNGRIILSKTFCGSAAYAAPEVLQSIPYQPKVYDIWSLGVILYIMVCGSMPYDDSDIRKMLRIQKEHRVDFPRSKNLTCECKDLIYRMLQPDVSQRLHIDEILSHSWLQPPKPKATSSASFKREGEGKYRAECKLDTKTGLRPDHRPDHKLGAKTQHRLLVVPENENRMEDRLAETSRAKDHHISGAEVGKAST
The settings on record: at 0.1 µM.
For the molecule `COc1ccc2ncn(-c3cc(O[C@H](C)c4ccccc4Cl)c(C(N)=O)s3)c2c1`, the inhibition turned out to be 0.96%.
The same measure, in the same setting: then `C#Cc1cccc(Nc2ncnc3ccc(OCCCCNCCS(C)(=O)=O)cc23)c1`, with 2.32%; and `NS(=O)(=O)c1ccc(Nc2cc(-c3ccc(O)c(F)c3)n[nH]2)cc1`, with -3.53%; and `C[C@@H](Oc1cc(-n2cnc3ccc(OCC4CCN(C)CC4)cc32)sc1C(N)=O)c1ccccc1Cl`, with 3.55%.
Turning to `Fc1ccc(-c2ncn(CCCN3CCOCC3)c2-c2ccncc2)cc1`, the inhibition is -1.62%.
Same read-out and setting: the same measure for `NS(=O)(=O)c1ccc(N/N=C2\C(=O)Nc3ccc(C(=O)NCCCn4ccnc4)cc32)cc1`: 4.07%; for `COc1ccc2cc(-c3c(-c4ccncc4)nc(-c4ccc(S(C)(=O)=O)cc4C)n3C)ccc2c1`: 2.43%.
On the same count and under the same terms, then `Clc1ccc(CNc2nccc(-c3cnn4ncccc34)n2)cc1`, with 0.23%; and `COC(=O)Nc1nc2ccc(Sc3ccc(NC(=O)Nc4cc(C(F)(F)F)ccc4F)cc3)cc2[nH]1`, with -0.2%.
`Fc1ccc(-c2ncn(C3CCNCC3)c2-c2ccnc(Oc3ccc4c(c3)OCO4)n2)cc1`: the inhibition was 2.83%.
On the same count and under the same terms, the same measure for `Cc1ccc(C(=O)NC(C)C)cc1-c1ccc(C(=O)NCC2CC2)cc1`: -1.67%; for `CCS(=O)(=O)c1ccc(OC)c(Nc2ncc(-c3ccccc3Cl)o2)c1`: 1.6%; for `NC(=O)c1cc(-c2ccncc2)cc(-c2ccccc2)c1N`: 2.4%.
Still for that read-out and setting: the same measure for `c1ccc(-c2n[nH]cc2-c2ccnc(-c3ccc(OCCN4CCOCC4)cc3)c2)nc1`: -1.89%; for `Cc1ccc(C(=O)NC2CCC2)cc1-c1ccc(C(=O)NCC2CC2)cc1`: 0.09%.
The same measure, in the same setting: the same measure for `CN(c1ccc(NC(=O)Nc2c(Cl)cccc2Cl)cc1)c1ccnc(Nc2cccc(CS(C)(=O)=O)c2)n1`: 0.55%.
With `CS(=O)(=O)CCNCc1cc(-c2cc3c(Nc4ccc(OCc5cccc(F)c5)c(Cl)c4)ncnc3s2)cs1`, the inhibition was 2.22%.
Still for that read-out and setting: the same measure for `Fc1ccc(-c2c(-c3ccncc3)nc3n2CCS3)cc1`: 1.87%; for `Cc1ccc(NC(=O)c2ccoc2)cc1-c1ccc(C(=O)NCC2CC2)cc1`: 0.85%.
Same read-out and setting: then `NS(=O)(=O)c1ccc(N/N=C2\C(=O)Nc3ccc(-c4cnco4)cc32)cc1`, with 0.01%; and `O=C(Nc1n[nH]c2cc(-c3cc(F)ccc3F)ccc12)C1CC1`, with 1.22%.
On the same count and under the same terms, the same measure for `Nc1nccc(-c2c(-c3ccc(F)cc3)ncn2C2CCC(O)CC2)n1` (configuration not stated): -1.46%; for `C[C@@H](Oc1cc(-n2cnc3ccc(OC4CCN(C)CC4)cc32)sc1C(N)=O)c1ccccc1Cl`: 2.61%; for `CCS(=O)(=O)c1ccc(OC)c(Nc2ncc(-c3cccc(-c4ccccc4F)c3)o2)c1`: 0.42%.
As for `O=C1Nc2ccc(I)cc2C1=Cc1cc(Br)c(O)c(Br)c1`, the inhibition is 2.33%.
On the same count and under the same terms, the same measure for `COc1cccc(/C=N/Nc2ncnc3c2cnn3-c2cccc(OC)c2)c1`: 2.47%; for `COc1cc2ncn(-c3cc(OCc4cccs4)c(C(N)=O)s3)c2cc1OC`: 2.91%; for `NC(=O)c1ccc(Oc2nccc(-c3c(-c4ccc(F)cc4)ncn3C3CCNCC3)n2)cc1`: 2.52%.
The same measure, in the same setting: the same measure for `CN(C)CCCNc1nccc(-c2c(-c3ccc(F)cc3)nn3cc(C(F)(F)F)ccc23)n1`: 0.61%; for `O=C1NC(=O)C(c2cccc(Cl)c2)=C1Nc1ccc(Cl)c(C(=O)O)c1`: 3.03%; for `NC(=O)Cc1ccccc1Oc1nccc(-c2c(-c3ccc(F)cc3)ncn2C2CCNCC2)n1`: 1.16%.
The same measure, in the same setting: then `Fc1ccc(-c2ncn(C3CCNCC3)c2-c2ccnc(Oc3ccc(F)c(F)c3)n2)cc1`, with 0.64%; and `O=C(Nc1n[nH]c2cc(-c3ccccc3)ccc12)C1CC1`, with 1.41%.
As for `Cc1nnc(-c2ccc(C)c(-c3ccc(C(=O)NCc4ccc(Cl)cc4)cc3)c2)o1`, the inhibition was 1.65%.
